Records with an inconclusive call do not appear. Calls of active or inactive are those of the source. Unless noted, the call rests on the fitted dose curve; in most records, active means well fitted curve in the direction sought with a large enough effect in the repeat runs; inconclusive means weak or mixed curves; inactive means no such curve, though single readings can be large; an effect the other way counts as inactive or inconclusive.

A short description of experiment [1]: qHTS assay to identify small molecule antagonists of the thyroid receptor (TR) signaling pathway - cell viability counter screen (AID 743064). Further: nearly all actives have a fitted effect of over 50% in size. Further: potency means the concentration at half of the fitted maximal effect. The method, boiled down: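 GH3.TRE-Luc cells, 4 h pre-plating; cpd + T3 1 nM final; 37 °C 23.5 h; CellTiter-Fluor 30 min; fluorescence read.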
For orientation: In qHTS, concentration-response curves come from the screen itself.

The nature of experiment [2]: qHTS assay to identify small molecule antagonists of the thyroid receptor (TR) signaling pathway (AID 743065). Further: nearly all actives have a fitted effect of over 55% in size. Further: potency means the concentration at half of the fitted maximal effect. The method, boiled down: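 GH3.TRE-Luc rat pituitary cells carrying two TR response elements driving luciferase were plated for 4 h, given compound plus 1 nM T3 (final), and incubated 23.5 h at 37 C. ONE-Glo luminescence measured reporter inhibition; CellTiter-Fluor fluorescence tracked cytotoxicity.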

The subject of experiment [3] is thyroid hormone receptor (rat, GH3 cells). The experiment in a line: qHTS assay to identify small molecule agonists of the thyroid receptor (TR) signaling pathway (AID 743066; calls by dose curve).
The nature of experiment [4]: qHTS assay to identify small molecule antagonists of the estrogen receptor alpha (ER-alpha) signaling pathway - cell viability counter screen (AID 743074; calls by dose curve;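 further: HEK293 cells carrying ER-alpha-UAS-bla reporter stimulated with 17beta-estradiol; nearly all actives have a fitted effect of over 45% in size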).
Experiment [5] has as its target Estrogen receptor (Homo sapiens) (UniProt P03372). Description: qHTS assay to identify small molecule agonists of the estrogen receptor alpha (ER-alpha) signaling pathway (AID 743075; calls by dose curve;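 further: HEK293 GripTite cells with ER-alpha and UAS-driven beta-lactamase reporter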; further: potency means the concentration at half of the fitted maximal effect).
Experiment [6] has the same target. The experiment in a line: qHTS assay to identify small molecule agonists of the estrogen receptor alpha (ER-alpha) signaling pathway using the BG1 cell line (AID 743079). Further: nearly all actives have a fitted effect of over 20% in size. Further: potency means the concentration at half of the fitted maximal effect. The note with it: BG1Luc4E2 cells, ERE-luciferase agonist, 22 h; activation: at 70.3 µM (top of the series).
A short description of experiment [7]: qHTS assay to identify small molecule antagonists of the estrogen receptor alpha (ER-alpha) signaling pathway using the BG1 cell line - cell viability counter screen (AID 743081).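 Further: compound given together with 17beta-estradiol as the ER stimulus; nearly all actives have a fitted effect of over 45% in size.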 Further: potency means the concentration at half of the fitted maximal effect.
A further experiment addresses Aromatase (Homo sapiens) (UniProt P11511). The experiment in a line: qHTS assay to identify aromatase inhibitors (AID 743083). Further: nearly all actives have a fitted effect of over 55% in size.
The nature of experiment [8]: qHTS assay to identify aromatase inhibitors - cell viability counter screen (AID 743084).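 Further: cells stimulated with testosterone during compound exposure; nearly all actives have a fitted effect of over 55% in size.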 Further: potency means the concentration at half of the fitted maximal effect.
Experiment [9] addresses Aryl hydrocarbon receptor (Homo sapiens) (UniProt P35869). Description: qHTS assay to identify small molecule that activate the aryl hydrocarbon receptor (AhR) signaling pathway (AID 743085). Further: nearly all actives have a fitted effect of over 15% in size. Further: potency means the concentration at half of the fitted maximal effect.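 On activation: HG2L7.5c1 human HepG2 liver cells with stably integrated DRE-driven firefly reporter.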 A digest of the protocol: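 Luminescence read-out: ONE-Glo reagent, 30 min at room temperature, in HG2L7.5c1 HepG2 reporter cells treated 24 h at 37C. Viability was measured beforehand by CellTiter-Fluor fluorescence after 30 min at 37C.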

A short description of experiment [10]: qHTS assay to identify small molecule that activate the aryl hydrocarbon receptor (AhR) signaling pathway - cell viability counter screen (AID 743086). Further: nearly all actives have a fitted effect of over 45% in size. Further: potency means the concentration at half of the fitted maximal effect. A digest of the protocol:
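HepG2-AhR-luc (HG2L7.5c1) cells, 4000/well, were preincubated 5 h at 37C, exposed to compound in qHTS format for 24 hr at 37C, then given CellTiter-Fluor for 30 min; viability was read as fluorescence in the reporter wells.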

For experiment [11], the target named is Peroxisome proliferator-activated receptor gamma (Homo sapiens) (UniProt P37231). The experiment in a line: qHTS assay to identify small molecule agonists of the peroxisome proliferator-activated receptor gamma (PPARg) signaling pathway (AID 743094; active means well fitted activation curve with a large enough effect in the signal ratio in the repeat runs, not every such curve was filed as active; the % refers to the signal ratio). A digest of the protocol:
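Reporter activation was scored by fluorescence of cleaved LiveBLAzer B/G substrate (1 h, room temperature) in PPARg-bla HEK293H cells previously treated 17 h at 37C with DMSO-dissolved compounds.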

Experiment [12] shares this target. The experiment in a line: qHTS assay to identify small molecule antagonists of the peroxisome proliferator-activated receptor gamma (PPARg) signaling pathway (AID 743191; calls by dose curve; further: nearly all actives have a fitted effect of over 30% in size; further: potency means the concentration at half of the fitted maximal effect). The method, boiled down: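 GeneBLAzer PPARg UAS-bla HEK293H cells carrying a UAS-driven beta-lactamase reporter were plated at 3000 cells/well, preincubated 5 h at 37C, then given compound for 17 h at 37C; LiveBLAzer B/G FRET substrate was read after 1 h at room temperature.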

Experiment [13] in a line: qHTS assay to identify small molecule antagonists of the peroxisome proliferator-activated receptor gamma (PPARg) signaling pathway - cell viability counter screen (AID 743194). Further: nearly all actives have a fitted effect of over 55% in size. A digest of the protocol: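 PPARg-UAS-bla HEK293H cells were plated, rested 5 h at 37 C, then treated with compounds plus rosiglitazone (50 nM final) for 17 h at 37 C; viability was then read by CellTiter-Glo luminescence after 30 min at room temperature.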

A short description of experiment [14]: qHTS assay for small molecule agonists of the antioxidant response element (ARE) signaling pathway - cell viability counter screen (AID 743203; calls by dose curve; further: nearly all actives have a fitted effect of over 55% in size). A digest of the protocol:
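Viability counter screen: stably transfected ARE-bla HepG2 line, 16 hrs compound exposure at 37C/5% CO2, ATP-based CellTiter-Glo luminescence measured in the reporter wells.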

A short description of experiment [15]: qHTS assay for small molecule activators of the heat shock response signaling pathway - cell viability counter screen (AID 743209). Further: nearly all actives have a fitted effect of over 50% in size. The method, boiled down: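 Viability of HSE-bla HeLa cells is measured with CellTiter-Glo in the wells already used for the reporter read. Compound exposure lasts 5 h at 37 C, and luminescence is read after 30 min at room temperature.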

Experiment [16] is described as follows: qHTS assay for small molecule activators of the heat shock response signaling pathway (AID 743210; active means well fitted activation curve with a large enough effect in the signal ratio in the repeat runs, with a control signal flat, not every such curve was filed as active; the % refers to the signal ratio). A digest of the protocol: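 Heat shock element–beta-lactamase HeLa reporter cells; qHTS with compounds for 5 h at 37 C; detection by FRET substrate fluorescence after 2.5 h at RT.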
Experiment [17] deals with Estrogen receptor (Homo sapiens) (UniProt P03372). Description: qHTS assay to identify small molecule antagonists of the estrogen receptor alpha (ER-alpha) signaling pathway (AID 743069; active means well fitted curve in the direction sought with a large enough effect in the signal ratio in the repeat runs, not every such curve was filed as active; the % refers to the signal ratio). A digest of the protocol:
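A 17beta-estradiol challenge was applied right after compound transfer to ER-alpha-UAS-bla HEK293 cells previously kept in charcoal-stripped serum. Plates stood 18 hr at 37C and 5% CO2; fluorescence was read following 2 hr FRET substrate loading at room temperature.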

Experiment [18] is described as follows: qHTS assay for small molecule agonists of the antioxidant response element (ARE) signaling pathway (AID 743202; active means well fitted activation curve with a large enough effect in the signal ratio in the repeat runs, not every such curve was filed as active; the % refers to the signal ratio). The method, boiled down:
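Following a 16 h, 37 C exposure of reporter HepG2 cells (ARE-driven beta-lactamase, 2,000 cells/well) to compounds, FRET substrate was applied for 2 h at room temperature and fluorescence intensity recorded.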

A short description of experiment [19]: qHTS assay to identify small molecule antagonists of the estrogen receptor alpha (ER-alpha) signaling pathway using the BG1 cell line (AID 743080; calls by dose curve;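 further: BG1 cells stimulated with 17beta-estradiol alongside compound; nearly all actives have a fitted effect of over 25% in size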). A digest of the protocol:
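Readout is ONE-Glo luminescence, taken 30 min at room temperature after reagent addition, preceded by a CellTiter-Fluor viability read; BG1-Luc-4E2 cells had received compound and 17beta-estradiol for 21.5 h at 37 C.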

Sequence of Aryl hydrocarbon receptor (Homo sapiens) (P35869 whole entry, looked up): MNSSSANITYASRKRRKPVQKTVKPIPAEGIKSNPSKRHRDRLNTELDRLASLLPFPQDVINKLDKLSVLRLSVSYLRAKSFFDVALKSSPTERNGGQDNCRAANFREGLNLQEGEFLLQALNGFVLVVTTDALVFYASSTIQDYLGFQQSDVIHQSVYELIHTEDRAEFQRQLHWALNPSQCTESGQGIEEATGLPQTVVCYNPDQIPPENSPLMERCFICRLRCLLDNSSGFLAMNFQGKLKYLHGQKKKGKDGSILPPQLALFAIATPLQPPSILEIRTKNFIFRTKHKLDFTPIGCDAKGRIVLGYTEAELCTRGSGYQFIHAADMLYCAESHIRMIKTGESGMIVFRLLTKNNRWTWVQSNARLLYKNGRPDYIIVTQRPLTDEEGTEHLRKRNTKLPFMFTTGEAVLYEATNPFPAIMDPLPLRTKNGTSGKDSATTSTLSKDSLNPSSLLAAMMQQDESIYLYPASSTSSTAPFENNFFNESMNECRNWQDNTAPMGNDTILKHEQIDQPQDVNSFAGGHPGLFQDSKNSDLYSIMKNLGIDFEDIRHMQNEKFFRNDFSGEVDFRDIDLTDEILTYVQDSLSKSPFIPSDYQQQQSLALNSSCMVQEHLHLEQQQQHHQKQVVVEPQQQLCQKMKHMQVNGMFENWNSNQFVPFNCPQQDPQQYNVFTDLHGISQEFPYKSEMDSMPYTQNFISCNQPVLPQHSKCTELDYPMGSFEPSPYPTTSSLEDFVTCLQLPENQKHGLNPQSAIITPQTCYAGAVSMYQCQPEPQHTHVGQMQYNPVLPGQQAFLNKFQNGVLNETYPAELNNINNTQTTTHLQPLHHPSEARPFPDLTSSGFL
Sequence of Peroxisome proliferator-activated receptor gamma (Homo sapiens) (P37231 whole entry, looked up): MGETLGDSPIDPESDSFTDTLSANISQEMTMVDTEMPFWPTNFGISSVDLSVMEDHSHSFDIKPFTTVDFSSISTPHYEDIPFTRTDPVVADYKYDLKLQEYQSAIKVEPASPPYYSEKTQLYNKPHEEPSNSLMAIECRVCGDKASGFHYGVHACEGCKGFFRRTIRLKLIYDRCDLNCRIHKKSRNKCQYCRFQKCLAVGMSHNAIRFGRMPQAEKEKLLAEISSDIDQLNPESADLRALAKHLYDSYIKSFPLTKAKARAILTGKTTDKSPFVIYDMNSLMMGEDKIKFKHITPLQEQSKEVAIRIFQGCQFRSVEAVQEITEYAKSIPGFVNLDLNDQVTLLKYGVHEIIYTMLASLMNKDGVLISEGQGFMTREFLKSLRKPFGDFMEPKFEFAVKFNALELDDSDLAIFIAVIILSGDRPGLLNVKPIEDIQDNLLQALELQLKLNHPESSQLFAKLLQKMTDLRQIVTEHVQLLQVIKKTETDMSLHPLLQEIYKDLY
Sequence of Estrogen receptor (Homo sapiens) (P03372 whole entry, looked up): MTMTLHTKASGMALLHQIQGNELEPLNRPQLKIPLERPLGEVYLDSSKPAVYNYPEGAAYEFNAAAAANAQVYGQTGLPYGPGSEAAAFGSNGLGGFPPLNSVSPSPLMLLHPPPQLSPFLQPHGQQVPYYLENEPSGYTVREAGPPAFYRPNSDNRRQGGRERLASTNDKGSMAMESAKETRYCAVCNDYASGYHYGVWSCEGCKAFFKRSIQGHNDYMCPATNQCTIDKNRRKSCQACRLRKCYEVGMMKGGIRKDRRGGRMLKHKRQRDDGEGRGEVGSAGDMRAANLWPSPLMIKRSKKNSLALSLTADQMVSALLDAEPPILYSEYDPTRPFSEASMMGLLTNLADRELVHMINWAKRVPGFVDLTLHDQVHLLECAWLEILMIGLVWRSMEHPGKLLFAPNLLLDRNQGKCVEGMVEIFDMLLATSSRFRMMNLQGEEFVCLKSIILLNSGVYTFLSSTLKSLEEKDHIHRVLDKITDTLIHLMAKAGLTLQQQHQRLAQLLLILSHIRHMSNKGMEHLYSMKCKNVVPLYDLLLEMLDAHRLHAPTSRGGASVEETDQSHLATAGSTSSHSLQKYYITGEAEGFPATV
Sequence of Aromatase (Homo sapiens) (P11511 whole entry, looked up): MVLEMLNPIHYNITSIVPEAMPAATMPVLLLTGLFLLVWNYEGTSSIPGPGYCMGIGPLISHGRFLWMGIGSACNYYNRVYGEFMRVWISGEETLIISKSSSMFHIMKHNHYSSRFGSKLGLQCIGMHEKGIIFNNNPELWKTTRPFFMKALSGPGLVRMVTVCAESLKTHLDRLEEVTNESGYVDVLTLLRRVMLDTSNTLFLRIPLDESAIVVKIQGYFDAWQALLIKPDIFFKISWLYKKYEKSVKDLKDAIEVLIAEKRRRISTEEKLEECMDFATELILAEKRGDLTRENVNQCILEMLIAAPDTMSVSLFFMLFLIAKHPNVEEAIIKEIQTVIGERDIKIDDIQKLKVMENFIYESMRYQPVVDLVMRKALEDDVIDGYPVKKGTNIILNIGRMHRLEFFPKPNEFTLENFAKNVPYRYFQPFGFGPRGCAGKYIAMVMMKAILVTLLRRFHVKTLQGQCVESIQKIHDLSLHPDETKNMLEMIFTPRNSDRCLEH

For the compound `O=C(/C=C/c1ccccc1)OCCc1ccccc1`, the Potency result (in experiment [1]; in [2]; in [4]; in [5]; in experiment [7]; with Aromatase (Homo sapiens)) was “inactive” each time. The Potency entry in experiment [8], in experiment [9], in experiment [10], in [11], in [12] and in experiment [13] was “inactive” in each case. For the same compound, the Potency result in experiment [14], in experiment [15] and in [16] was “inactive” in each case. Moreover, the result in experiment [3] was inactive. In [6], the Potency was 4.86 µM (active).
On to `CC=C(Cl)Cl`, for which the Potency entry in [1], in experiment [2], in [17], in experiment [4], in experiment [6] and in experiment [7] was “inactive” in each case. Also, the Potency result (in the experiment with Aromatase (Homo sapiens); in experiment [8]; in experiment [9]; in experiment [10]; in [11]; in experiment [12]) was “inactive” each time. The Potency entry in experiment [13], in experiment [18], in experiment [14], in experiment [15] and in experiment [16] was “inactive” in each case. Besides, the compound was called inactive in experiment [3].
As for `COc1cc(N)c(Cl)cc1C(=O)NC1CCN(CCCOc2ccc(F)cc2)CC1OC` (stereo unspecified), the Potency in [1] and in [2] was 11.4 µM (active) in each case. For the same compound, the outcome in experiment [3] was inactive. Further, the Potency entry (in [17]; in [4]; in [5]; in the experiment with Aromatase (Homo sapiens); in experiment [8]; in experiment [9]) was “inactive” in each case. Also, the Potency entry in experiment [10], in [11], in experiment [12], in experiment [13], in experiment [18] and in experiment [14] was “inactive” throughout. In addition, the Potency entry in [15] and in [16] was “inactive” throughout.
Consider `O=C(O)CCCCCCCCCCCBr`, for which the Potency result in experiment [1], in experiment [2], in [4], in experiment [5], in [6] and in experiment [19] was “inactive” throughout. The Potency result (in experiment [7]; with Aromatase (Homo sapiens); in experiment [8]; in experiment [9]; in experiment [10]; in experiment [13]) was “inactive” each time. The Potency entry in experiment [14], in experiment [15] and in experiment [16] was “inactive” in each case. Moreover, the call in [3] was inactive.
As for `COc1ncnc(NS(=O)(=O)c2ccc(N)cc2)c1OC`, the Potency result in experiment [1], in experiment [2], in experiment [4], in experiment [5], in [6] and in [19] was “inactive” in each case. Also, the Potency result (in [7]; in the experiment with Aromatase (Homo sapiens); in experiment [8]; in experiment [9]; in [10]; in experiment [11]) was “inactive” throughout. Besides, the Potency entry in experiment [13], in experiment [14], in experiment [15] and in [16] was “inactive” each time. The compound was called inactive in experiment [3].
Consider `Nc1ccc(N=Nc2ccccc2)c(N)c1`, for which the Potency in experiment [1] is 53.3 µM (active); in [6], 0.336 µM (active); in experiment [7], 26.7 µM (active); in experiment [8], 30 µM (active); in [9], 30 µM (active); in experiment [10], 26.7 µM (active). For the same compound, in experiment [12], the Potency is 42.7 µM (active). Further, the Potency result (in experiment [2]; in experiment [4]; in experiment [5]; in the experiment with Aromatase (Homo sapiens); in experiment [11]; in experiment [14]) was “inactive” in each case. For the same compound, the Potency entry in experiment [15] is “inactive”. The compound was called inactive in experiment [3].
As to `Cc1ccco1`, the Potency result in experiment [1], in [2], in experiment [4], in [5], in [6] and in experiment [7] was “inactive” throughout. For the same compound, the Potency result (with Aromatase (Homo sapiens); in [8]; in experiment [9]; in [10]; in experiment [11]; in experiment [12]) was “inactive” throughout. Also, the Potency entry in experiment [13], in experiment [14], in [15] and in [16] was “inactive” each time. The result in [3] was inactive.
As for `CCOC(=O)C1=C(C)NC(C)=C(C(=O)OC)C1c1cccc(Cl)c1Cl` (stereo unspecified), the Potency in experiment [1] is 18.8 µM (active); in experiment [2], 18.8 µM (active); in experiment [5] it was 10.7 µM [activator] (active); in experiment [9] it was 1.88 µM (active). Further, the compound was called inactive in experiment [3]. Besides, the Potency result (in experiment [4]; in experiment [6]; in [7]; in the experiment with Aromatase (Homo sapiens); in [8]; in experiment [10]) was “inactive” throughout. Also, the Potency result in experiment [12], in experiment [13] and in experiment [15] was “inactive” throughout.
